Active and inactive are the calls of the source. Unless noted, no rule for the calls is given here.
What was measured:
[1] = compound effects on lung adenocarcinoma cell viability – A549, calcein-AM fluorescence, 48 h, basal, profiling panel (AID 1162); settings: higher = more signal; also: test concentration not given here
[2] = compound effects on differentiated 3T3-L1 adipocyte viability – cell-based, 3T3-L1 adipocytes, calcein-AM fluorescence, 48 h, basal, profiling panel (AID 1163); settings: 3T3-L1 adipocytes viability, higher = more signal; also: test concentration not given here
[3] = compound effects on hepatocellular carcinoma cell viability – HepG2, calcein-AM fluorescence, 48 h, basal, profiling panel (AID 1164); settings: higher = more signal; also: test concentration not given here
[4] = compound effects on multiple myeloma cell viability – MM1S, calcein-AM fluorescence, 48 h, basal, profiling panel (AID 1165); settings: higher = more signal;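 also: viability of MM1S multiple myeloma cells under basal unstimulated conditions; test concentration not given here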
[5] = calcein-AM signal in unstimulated myeloma cells – cell-based, calcein-AM fluorescence, 48 h, PK04 Diversity Set, profiling panel (AID 1166); settings: RPMI8226 myeloma viability, higher = more signal;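 also: cells grown under basal conditions without added stimulus; test concentration not given here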
[6] = JC-1 mitochondrial signal, unstimulated HepG2 cells – cell-based, JC-1 fluorescence, 24 h, 100 nL compound, profiling panel (AID 1167); settings: HepG2 mitochondrial potential, higher = more signal; also: test concentration not given here
[7] = JC-1 mitochondrial signal, unstimulated adipocytes – cell-based, JC-1 fluorescence, 3T3-L1 adipocytes, 24 h, 100 nL compound, profiling panel (AID 1168); settings: JC-1 mitochondrial fluorescence, higher = more signal, called active from +8 up or from −8 down; also: test concentration not given here
[8] = JC-1 mitochondrial signal, unstimulated myeloma cells – cell-based, JC-1 fluorescence, RPMI8226, 24 h, 100 nL compound, profiling panel (AID 1169); settings: JC-1 mitochondrial potential fluorescence, higher = more signal; also: test concentration not given here
[9] = JC-1 mitochondrial signal, unstimulated MM1S myeloma – cell-based, JC-1 fluorescence, 24 h, 100 nL compound, profiling panel (AID 1170); settings: MM1S mitochondrial potential, higher = more signal; also: test concentration not given here
[10] = resazurin metabolic signal in A549 cells – cell-based, resazurin fluorescence, 24 h, PK04 Diversity Set, profiling panel (AID 1171); settings: A549 viability, higher = more signal, called active from +8 up or from −8 down; also: test concentration not given here
[11] = resazurin metabolic signal in HepG2 cells – cell-based, resazurin fluorescence, 24 h, PK04 Diversity Set, profiling panel (AID 1172); settings: HepG2 viability, higher = more signal; also: test concentration not given here
[12] = budding yeast growth changes without added modifier – OD600, strain BY4716, 24 h, basal condition, primary screen (AID 1173); settings: S. cerevisiae BY4716 growth, OD600, 24 h; higher = more signal, called active from +8 up or from −8 down
[13] = viability profiling in MM1S myeloma cells – cell-based, resazurin fluorescence, basal, 24 h, PK04 Diversity Set, profiling panel (AID 1174); settings: higher = more signal, called active from +8 up or from −8 down; also: test concentration not given here
[14] = molecular target: Dihydroorotate dehydrogenase (quinone), mitochondrial (Plasmodium falciparum (isolate 3D7)) (UniProt Q08210); test: inhibition of P. falciparum DHODH – biochemical, C-terminal His tag, absorbance 600 nm, primary screen (AID 1175); settings: PfDHODH enzyme, DCIP absorbance 600 nm; higher = more signal, called active from +8 up or from −8 down;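 also: recombinant parasite enzyme with a five histidine tag at its C terminus; test concentration not given here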
[15] = inhibition of PAO1 biofilm formation – strain PAO1, LB-PBS medium, absorbance 600 nm, primary screen (AID 1176); also: test concentration not given here; settings: P. aeruginosa PAO1 growth/biofilm, A600, 12 h; higher = more signal
[16] = growth modulation of vineyard yeast isolate – strain RM11-1a, OD600, basal, 24 h, primary screen (AID 1177);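 also: cultures grown under basal conditions with no added stressor; test concentration not given here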; settings: S. cerevisiae RM11-1a growth, OD600, 24 h; higher = more signal, called active from +8 up or from −8 down
[17] = growth of efflux-deficient E. coli DRC39 – strain DRC39, OD650, 24 h, E. coli filamentation inducers, primary screen (AID 1178);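 also: growth measured as culture turbidity by optical density at 650 nm; test concentration not given here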; settings: E. coli DRC39 acrAB, higher = more signal, called active from +8 up or from −8 down
[18] = growth of efflux-deficient E. coli DRC39 – strain DRC39, OD650, 48 h, E. coli filamentation inducers, primary screen (AID 1179);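 also: screen aims at cell division blockers that make cells filament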; settings: E. coli DRC39 delta-acrAB growth, higher = more signal, called active from +8 up or from −8 down
[19] = viability profiling in RPMI8226 myeloma cells – cell-based, resazurin fluorescence, basal, 24 h, PK04 Diversity Set, profiling panel (AID 1180); settings: higher = more signal;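 also: RPMI8826 multiple myeloma cell line at 5000 cells per well; test concentration not given here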
[20] = molecular target: E3 ubiquitin-protein ligase XIAP (Homo sapiens) (UniProt P98170); test: small molecules binding XIAP protein – biophysical, small-molecule microarray, fluorescence 635 nm, primary screen (AID 1181); settings: higher = more signal;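 also: score merges 667 nm emission and signal to noise over triplicate slides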
Chain of E3 ubiquitin-protein ligase XIAP (Homo sapiens) (P98170 whole entry, looked up): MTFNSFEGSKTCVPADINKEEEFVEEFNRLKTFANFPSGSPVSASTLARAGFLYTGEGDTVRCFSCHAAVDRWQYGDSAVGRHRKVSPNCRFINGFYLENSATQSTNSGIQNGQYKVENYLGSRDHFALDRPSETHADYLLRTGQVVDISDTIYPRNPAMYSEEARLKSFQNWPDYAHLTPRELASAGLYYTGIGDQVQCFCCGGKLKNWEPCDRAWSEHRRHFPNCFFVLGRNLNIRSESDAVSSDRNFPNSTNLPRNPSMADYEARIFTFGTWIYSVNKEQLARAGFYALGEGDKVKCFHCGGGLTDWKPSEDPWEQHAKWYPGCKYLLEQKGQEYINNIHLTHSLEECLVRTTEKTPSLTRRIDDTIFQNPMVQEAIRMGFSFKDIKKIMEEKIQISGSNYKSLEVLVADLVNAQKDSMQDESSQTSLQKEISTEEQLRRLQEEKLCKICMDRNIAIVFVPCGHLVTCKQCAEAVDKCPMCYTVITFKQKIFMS

Chain of Dihydroorotate dehydrogenase (quinone), mitochondrial (Plasmodium falciparum (isolate 3D7)) (Q08210 whole entry, looked up): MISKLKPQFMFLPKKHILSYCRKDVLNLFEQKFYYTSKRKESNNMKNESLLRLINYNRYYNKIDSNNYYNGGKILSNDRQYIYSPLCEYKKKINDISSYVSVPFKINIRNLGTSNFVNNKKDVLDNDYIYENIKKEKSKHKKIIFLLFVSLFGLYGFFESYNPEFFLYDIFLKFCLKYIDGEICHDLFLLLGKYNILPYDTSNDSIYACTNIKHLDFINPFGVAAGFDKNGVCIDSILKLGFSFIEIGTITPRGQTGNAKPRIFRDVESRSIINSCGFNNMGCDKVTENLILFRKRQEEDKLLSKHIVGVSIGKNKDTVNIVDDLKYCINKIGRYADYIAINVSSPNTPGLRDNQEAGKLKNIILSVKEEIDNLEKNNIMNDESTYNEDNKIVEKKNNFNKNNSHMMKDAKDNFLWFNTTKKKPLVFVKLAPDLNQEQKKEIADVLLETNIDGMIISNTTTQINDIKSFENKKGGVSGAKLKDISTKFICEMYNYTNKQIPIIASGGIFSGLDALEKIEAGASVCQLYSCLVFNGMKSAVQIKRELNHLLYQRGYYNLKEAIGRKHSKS

Row | SMILES | z-score [1] | z-score [2] | z-score [3] | z-score [4] | z-score [5] | z-score [6] | z-score [7] | z-score [8] | z-score [9] | z-score [10] | z-score [11] | z-score [12] | z-score [13] | composite z-score [14] | z-score [15] | z-score [16] | z-score [17] | z-score [18] | z-score [19] | composite z-score [20]
1 | C[C@]1(C(=O)NCc2ccccc2)c2ccccc2C(=O)N(Cc2cc(F)cc(C(F)(F)F)c2)[C@H]1c1ccc(CO)cc1 | 0.179 | -0.628 | 1.11 | 0.304 | 0.411 | 2.16 | 0.41 (inactive) | 0.714 | -0.765 | -0.375 (inactive) | -0.555 | -0.276 (inactive) | -0.179 (inactive) | 0.225 (inactive) | 0.155 (inactive) | 0.179 (inactive) | 1.2 (inactive) | 1.6 (inactive) | 0.0748 | 0.0256
2 | COc1ccc(CCNC(=O)[C@@H]2c3ccccc3C(=O)N(Cc3ccc(OC(F)(F)F)cc3)[C@H]2c2ccc(CO)cc2)cc1 | 0.843 | 0.614 | -1.01 | -2.39 | -1.99 | 1.14 | -0.0731 (inactive) | 0.118 | -0.23 | 0.619 (inactive) | 0.697 | -0.484 (inactive) | -0.0601 (inactive) | 0.274 (inactive) | 1.52 (inactive) | -0.419 (inactive) | -0.344 (inactive) | -1.06 (inactive) | 0.53 | -0.228
3 | COC(=O)C[C@@H]1C[C@H](C)[C@]2(O1)C(=O)N(Cc1ccccc1)c1ccc(NC(C)=O)cc12 | -0.0958 | 0.663 | -0.258 | 0.186 | -0.804 | -0.0913 | -0.551 (inactive) | -0.183 | 0.229 | -0.982 (inactive) | -0.873 | -1.15 (inactive) | -1.19 (inactive) | 0.281 (inactive) | -0.0582 (inactive) | 0.0057 (inactive) | -0.768 (inactive) | -1.33 (inactive) | -0.888 | 0.123
4 | CC(C)NC(=O)[C@@H]1c2ccccc2C(=O)N(Cc2ccccc2Cl)[C@H]1c1ccc(CO)cc1 | 1.97 | 0.84 | 1.23 | 0.0027 | 0.665 | 2.42 | -0.466 (inactive) | -0.195 | -0.615 | 1.46 (inactive) | 1.6 | -0.197 (inactive) | -0.27 (inactive) | 0.233 (inactive) | 0.183 (inactive) | 0.358 (inactive) | 0.696 (inactive) | 0.661 (inactive) | 0.131 | 0.103
5 | COc1ccc(C(O)C2C=CC3C(=O)N(c4ccccc4)C(=O)C3N2Nc2ccc([N+](=O)[O-])cc2)cc1OCc1ccccc1 (stereo not given) | -0.805 | -0.64 | -1.09 | 0.324 | -0.378 | -0.608 | -1.46 (inactive) | -0.215 | -0.693 | 0.317 (inactive) | -0.46 | 0.948 (inactive) | -0.644 (inactive) | 0.323 (inactive) | 2.14 (inactive) | -0.384 (inactive) | -0.908 (inactive) | -0.337 (inactive) | -0.839 | -0.0655
6 | COCCOC(=O)N1C(=O)[C@@]2(c3cc(C#Cc4ccc(OC)cc4)ccc31)[C@H](C(=O)N1CCN(c3ncccn3)CC1)[C@H]1C(=O)O[C@H](c3ccccc3)[C@H](c3ccccc3)N1[C@@H]2c1ccc(O)cc1 | 1.23 | 1.26 | 0.986 | 0.973 | 0.806 | -0.013 | 2.2 (inactive) | 0.157 | 0.193 | 1.31 (inactive) | -0.221 | 0.558 (inactive) | -1.68 (inactive) | -1.45 (inactive) | 1.42 (inactive) | -0.604 (inactive) | -0.0707 (inactive) | 1.09 (inactive) | 0.0808 | 0.134
7 | CCOC(=O)C1=CCC(c2ccc(C#N)cc2)N(S(=O)(=O)c2ccc(C)cc2)C1 (stereo not given) | -1.14 | -0.68 | 0.109 | -0.548 | -0.741 | -0.259 | 0.345 (inactive) | -0.516 | -1.71 | -0.343 (inactive) | -0.688 | 0.916 (inactive) | -1.35 (inactive) | -0.496 (inactive) | 0.654 (inactive) | 0.906 (inactive) | -0.445 (inactive) | 0.435 (inactive) | -1.94 | -0.187
8 | N#Cc1ccc(NN2C(C(O)c3ccc([N+](=O)[O-])cc3)C=CC3C(=O)N(c4ccccc4)C(=O)C32)cc1 (stereo not given) | -1.14 | 0.0202 | -0.335 | -0.237 | -0.402 | -1.91 | -0.703 (inactive) | -0.993 | 0.0361 | 0.172 (inactive) | -1.07 | -0.203 (inactive) | -0.55 (inactive) | -0.0079 (inactive) | 1.23 (inactive) | -0.487 (inactive) | -0.685 (inactive) | -0.418 (inactive) | -1.08 | -0.0391
9 | Cc1cc(C)cc(N2C(=O)CS(=O)(=O)C2c2cccc([N+](=O)[O-])c2)c1 (stereo not given) | 1.26 | 0.869 | 1.41 | 0.871 | 1.47 | 0.994 | 0.76 (inactive) | -0.327 | -0.744 | -0.913 (inactive) | -0.0507 | -0.658 (inactive) | -0.208 (inactive) | -2.1 (inactive) | -0.407 (inactive) | -0.438 (inactive) | 0.899 (inactive) | 1.04 (inactive) | -0.194 | -0.22
